Cruzain inh noDet: blocks cruzain activity in detergent-free assay. actives 2.3% (n = 200,000). purified cruzain, Z-FR-AMC fluorescence, no detergent. AID 1476. Potency, µM, without a hit: max response, negative = inhibition, usual class: inhibitors;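 further: plate controls were enzyme without inhibitor for no effect and buffer without enzyme for full effect; nearly all actives have a fitted effect of over 40% in size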
Target sequence (P25779 123-467 limits assumed): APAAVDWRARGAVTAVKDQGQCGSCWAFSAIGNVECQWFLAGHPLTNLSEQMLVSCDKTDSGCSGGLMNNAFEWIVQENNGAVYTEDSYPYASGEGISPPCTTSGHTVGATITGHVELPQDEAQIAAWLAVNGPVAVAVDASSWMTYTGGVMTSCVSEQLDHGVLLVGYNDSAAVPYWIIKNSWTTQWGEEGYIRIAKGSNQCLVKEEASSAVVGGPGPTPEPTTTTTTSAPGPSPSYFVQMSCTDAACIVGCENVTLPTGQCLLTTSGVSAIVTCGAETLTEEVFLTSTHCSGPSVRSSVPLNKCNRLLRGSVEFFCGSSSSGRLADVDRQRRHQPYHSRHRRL
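Purified cruzain at 1.5 nM, pre-incubated 15 min with compound at room temperature in 100 mM sodium acetate pH 5.5, 5 mM DTT, 0.00005% Triton X-100. Reaction started with 2 uM Z-FR-AMC; AMC fluorescence increase over 60 s gives rate.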
Cruzain Triton: cruzain (T. cruzi) inhibition with detergent | P25779 | purified cruzain, Z-FR-AMC fluorescence, 0.01% Triton | Potency, µM, for inactives: max response, negative = inhibition, most hits filed as inhibitors | actives 0.43% (n = 200,000) | AID 1478;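 further: plate controls were neutral wells for no effect and buffer without enzyme for full effect; nearly all actives have a fitted effect of over 40% in size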
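Cysteine protease activity tested under reducing, mildly acidic conditions (100 mM sodium acetate pH 5.5, 5 mM DTT) plus 0.01% Triton X-100. Cruzain 1.5 nM; substrate Z-FR-AMC 2 uM; 15 min compound preincubation at room temperature.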
Active calls of the source: *; ? = inconclusive. Rows were chosen to be rich in hits. Some 2.6% of all compounds tested hit in one or more screens of this group. The call rests on the fitted dose curve; in most records, active means well fitted curve in the direction sought with a large enough effect; inconclusive means small, poorly fitted or top-dose-only effect, or another doubt; inactive means no such curve, though single readings can be large; an effect the other way counts as inactive or inconclusive. Potency means the concentration at half of the fitted maximal effect.

SMILES	Cruzain inh noDet	Cruzain Triton
O=C(CSc1ncc2c(n1)-c1cc(Cl)ccc1N(Cc1ccccc1)S2(=O)=O)Nc1ccc(F)cc1F	-15%	0%
COc1ccc(C(=O)c2sc(Nc3ccccc3)c(C(=O)Nc3ccc(OC)c(OC)c3)c2N)cc1	-22%	-7%
Cc1cccc(N=Nc2ccc(O)c3ncccc23)c1	20µM*	2%
CCOC(=O)c1ccc2c(c1)N(Cc1ccccc1)C(=O)c1ccccc1S2	-18%	0%
Nc1nc(NCC2CCCO2)nc(Nc2ccc(F)cc2)c1[N+](=O)[O-] (stereo not drawn)	-13%	-6%
Cc1ccccc1NC(=S)NC(=O)c1cc(-c2ccccc2)nc2ccccc12	?	0%
CC(C(=O)N(C)C)N(C#N)c1nc(N(C)C)nc(N(C)C)n1 (stereo not drawn)	-13%	2%
COC(=O)C1=C(C)Nc2sc(C(N)=O)c(N)c2C1c1ccncc1 (stereo not drawn)	-12%	-4%
O=C(Nc1nc2cc(Cl)ccc2s1)C1CCCN(S(=O)(=O)c2cccc3cccnc23)C1 (stereo not drawn)	25µM*	-8%
CCCc1cc(=O)[nH]c(Nc2ccccc2O)n1	-1%	-2%
Cc1ccc(S(=O)(=O)n2nc(-c3ccccc3)nc2NCc2ccc(Cl)cc2)cc1	5%	0%
C[C@]1(C(=O)NCC2CC2)C=C[C@@H](Cc2ccccc2)N1C(=O)c1ccccc1	-1%	2%
CCOc1cc(/C=N/NC(=O)CNc2ccc(C)cc2)ccc1OC(=O)c1ccccc1	10µM*	-3%
CCCSc1nc2c(cnn2-c2ccc(F)cc2)c(=O)[nH]1	0%	-6%
Cn1c(SCC(=O)Nc2sc3c(c2C#N)CCC3)nnc1C1COc2ccccc2O1 (stereo not drawn)	-16%	3%
O=C(COC(=O)/C=C/c1ccc(Cl)cc1)Nc1ccc2c(c1)OCCO2	-27%	-1%
COc1ccccc1Nc1nc(-c2sc(NC(=O)c3ccco3)nc2C)cs1	?	-6%
COC(=O)c1ccc(C23CC4(C2)[C@H](CN(C)[C@@H]4c2ccccc2)C3c2ccccc2)cc1 (stereo partly drawn)	1%	-4%
CCN(C(=O)Nc1cn(CC(C)C)c(=O)c2ccccc12)c1cc(C)ccc1C	-10%	-3%
COc1ccc2nc(NC(=O)CSc3nc4ccccc4o3)sc2c1	-18%	5%
COc1ccc(C(=O)Nc2nc3nc(C)c(Cc4ccccc4)c(=O)n3[nH]2)cc1OC	16%	4%
COc1cc(C2Nc3cccc4cccc(c34)N2)cc(OC)c1O	-22%	-12%
O=C(Nc1nc(-c2ccc(S(=O)(=O)N3CCCC3)cc2)cs1)C1COc2ccccc2O1 (stereo not drawn)	10µM*	2%
Cc1ccc2c(c1)C(=O)CCN2	2%	-1%
O=[N+]([O-])c1cccc(C2Nc3cccc4cccc(c34)N2)c1	?	-9%
SMILES	Cruzain inh noDet	Cruzain Triton
COc1ccc(/C=N/c2c(-c3ccc(OC)cc3)nc3n2CCS3)cc1	?	-8%
CCCOc1ccccc1N/C(=N/c1nc(C)cc(C)n1)NC(=O)Nc1ccc(Cl)cc1	7.9µM*	5%
COc1cccc(C2C(C(=O)Nc3ccccc3)=C(C)Nc3nnnn32)c1OC (stereo not drawn)	-6%	-1%
CC1(C)CC(=O)c2cc(-c3nc(-c4ccc(F)cc4)cs3)c(=O)[nH]c2C1	1%	-2%
Cc1cccc(C)c1NCc1nnc(SCC(=O)Nc2nc(-c3ccccc3)cs2)n1-c1ccccc1	?	-1%
CCCOc1ccc(CN(C(=O)c2cc(=O)c3ccc(C)cc3o2)C2CCS(=O)(=O)C2)cc1 (stereo not drawn)	?	-6%
Cc1cccc(OCCCC(=O)Nc2ccc(S(N)(=O)=O)cc2)c1C	?	-4%
COC(=O)c1cccc(C23CC4(C2)[C@H](CN(Cc2ccc(-c5ccccc5)cc2)[C@@H]4c2ccccc2)C3c2ccc(C(F)(F)F)cc2)c1 (stereo partly drawn)	25µM*	-2%
CC(C)=CCc1c2c(c3occ(-c4ccc(O)cc4)c(=O)c3c1O)C=CC(C)(C)O2	?	-9%
CCOCCCn1c(=N)c(C(=O)NCC2CCCO2)cc2c(=O)n3cc(C)ccc3nc21 (stereo not drawn)	?	1%
Cc1nc2ccc(NC(=O)N3CCCCC3)cc2nc1C	-14%	-4%
CCCCOCCCn1c(-c2ccco2)nc2nc3ccccc3nc21	?	28µM*
CC(C)(C)C(=O)Cn1c(=O)n(CCCCCC(=O)NCc2ccccc2Cl)c(=O)c2sccc21	10%	-11%
O=C(CNC(=O)c1ccc(Cl)cc1Cl)OCc1nc2ccccc2s1	4µM*	7.9µM*
Cc1ccc(NC(=S)NCc2ccc3[nH]c4c(c3c2)CCCC4)cc1	32µM*	-12%
O=C(Nc1ccc(-n2nncc2-c2ccccc2)cc1)c1cccc(F)c1	9%	11%
O=S(=O)(c1ccc(F)cc1)c1nc(-c2ccco2)oc1Nc1ccc(F)cc1	?	-7%
CCCCOc1ccc(C(=O)Nc2cc(-c3ccc(C)cc3)no2)cc1	-7%	-2%
COc1ccc(Cl)cc1N1Cc2ccccc2C1	25µM*	-4%
CCOc1ccc(CCNC(=O)c2cc3n(n2)CCCN(Cc2ccc(C)cc2)C3=O)cc1OCC	?	0%
COC(=O)/C=C1\SC(=NC(=O)c2cccc(Cl)c2)NC1=O	-12%	14µM*
Cc1nnc(N/N=C\c2ccc(-c3ccccc3[N+](=O)[O-])o2)n1N	13µM*	14µM*
COc1ccc(/C=C/c2nc(C#N)c(NCCc3ccc(OC)c(OC)c3)o2)cc1OC	-8%	-20%
COc1ccc(NC(=O)c2cc3ccccn3n2)cc1	-10%	-1%
N#CCCn1c(=O)c(CCc2ccccc2)nc2cnc(Oc3cccc(Cl)c3)nc21	-2%	-3%
SMILES	Cruzain inh noDet	Cruzain Triton
CCOC(=O)c1ccc(N=Cc2nc(-c3ccccc3)oc2OC(C)=O)cc1	-27%	14µM*
CCNc1nc(NC(C)(C)C)nc(N2CCCC2)n1	-14%	0%
NC(=S)N/N=C/c1ccccc1OCc1cccc(Cl)c1	?	-24%
COc1ccccc1C(=O)NNC(=S)NC(=O)c1sc2ccccc2c1Cl	10µM*	8%
COc1ccc2c(=O)c3c(=O)n(Cc4ccco4)c(C(C)C)nc3oc2c1	32µM*	?
COc1ccccc1-c1nc(C#N)c(N2CCN(c3cccc(Cl)c3)CC2)o1	?	22µM*
CCCCC(C=O)NC(=O)C(CC(C)C)NC(=O)OCc1ccccc1 (stereo not drawn)	0.0025µM*	0.002µM*
Cc1cc(C)c(NC(=O)C(C)Sc2nc3ccc(N4C(=O)c5ccccc5C4=O)cc3s2)c(C)c1 (stereo not drawn)	6.3µM*	0%
COc1ccccc1C(=O)Nc1cc2c(cc1N1CCOCC1)n(C)c(=O)n2C	-3%	0%
Cc1ccc(C)c(NC(=O)CSc2ncc3c(n2)-c2ccccc2N(Cc2ccccc2C)S3(=O)=O)c1	-25%	2%
CCOC(=O)c1cccc(NC(=O)c2cc(S(=O)(=O)N3CCCC3)cn2C)c1	-6%	-3%
COc1ccc(N2C(=O)CS(=O)(=O)C23C(=O)N(Cc2ccccc2F)c2ccccc23)cc1Cl (stereo not drawn)	2µM*	-2%
Cc1cc2nc(-c3cc(NC(=O)c4cc5ccccc5o4)ccc3Cl)oc2cc1C	13µM*	-1%
CCN1C(=O)c2c(C)nc3ccccc3c2C1=O	7%	0%

Screening data deposited in PubChem by National Center for Advancing Translational Sciences (NCATS).
